Measured values reported in the OligoGym collection.
Note: reference of the scale not given here.

What follows are sequences tested against OTP (assay: pooled miR-30 sensor sort-seq; sequence = guide strand). Conditions: shRNA.
AACATATCACAAATTGACCAGT was tested, and the sensor-assay potency score (higher = more potent) was -0.538.
For TTCCTCGTCACATGACTGCTTT, the sensor-assay potency score (higher = more potent) was -0.353.
TTACAAAAGAAAATTTTGCTTA gave a sensor-assay potency score (higher = more potent) of -0.204.
TTTCTCTGTACAAAGTTGCAGG was tested, and the sensor-assay potency score (higher = more potent) was -0.634.
Sequence TTATCTACACAAAACATCCTAT has a sensor-assay potency score (higher = more potent) of -0.185.
In the case of TGTCCCTTGAACACGTCCGTGT, the sensor-assay potency score (higher = more potent) is reported as -0.222.
TTAAGTTAAAACATATCACAAA was tested, and the sensor-assay potency score (higher = more potent) was -1.23.
TTGGTAGCAATGCTTGTCCTCC gave a sensor-assay potency score (higher = more potent) of -0.441.
TTTATCTACACAAAACATCCTA showed a sensor-assay potency score (higher = more potent) of 0.114.
In the case of TTCTACACTCTCACACAGTTGT, the sensor-assay potency score (higher = more potent) is reported as 0.376.

What follows are sequences tested against OXGR1 in the same assay as above. Conditions: shRNA.
Sequence TTGCATCTCACTGTTGAGCAGA has a sensor-assay potency score (higher = more potent) of -0.0433.
TTGAGTTCATCCGAACTGGTGA gave a sensor-assay potency score (higher = more potent) of 0.378.
TACAACTGCACATCGAGTTTTG gave a sensor-assay potency score (higher = more potent) of -0.712.
Sequence TTTCTTTGCTTGCTCAAGGTTC has a sensor-assay potency score (higher = more potent) of -0.282.
Sequence TGAATGATCACACAGTAGCGGA has a sensor-assay potency score (higher = more potent) of -1.12.
For AATAGTATTGAGTTCATCCGAA, the sensor-assay potency score (higher = more potent) was -0.145.
Work on TACAGGTTGAAATGGAAGCTGA yielded a sensor-assay potency score (higher = more potent) of -0.61.
For TTGAAATGGAAGCTGAAGCGGA, the sensor-assay potency score (higher = more potent) was 0.195.
Sequence TAATTTTCTTTGCTTGCTCAAG has a sensor-assay potency score (higher = more potent) of -1.24.
TTACTTTGCATCTCACTGTTGA was tested, and the sensor-assay potency score (higher = more potent) was 0.106.
With TAATAGTATTGAGTTCATCCGA the sensor-assay potency score (higher = more potent) was -0.637.
Sequence TTCAGCATAATGATGGTGCTGC has a sensor-assay potency score (higher = more potent) of 0.6.
